Measurements as given in PubChem BioAssay (NCATS).
Results filed as inconclusive are left out. Activity calls are given as the source filed them. The call rests on the fitted dose curve; in most records, active means well fitted curve in the direction sought with a large enough effect; inconclusive means small, poorly fitted or top-dose-only effect, or another doubt; inactive means no such curve, though single readings can be large; an effect the other way counts as inactive or inconclusive.

What was measured:
[1] = molecular target: Glutathione peroxidase 1 (Homo sapiens) (UniProt P07203); experiment: Primary qHTS Assay for Inhibitors of Recombinant Selenoprotein Glutathione Peroxidase 1 (GPX1) (AID 1845191); further: nearly all actives have a fitted effect of over 65% in size; further: potency means the concentration at half of the fitted maximal effect
Summary of the method: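 10 nM GPX1 + cpd, 30 min RT; start w/ 1 mM GSH, 0.5 mM cumene hydroperoxide, 0.5 mM NADPH, 100 nM GR, 0.01% BSA; buffer 50 mM Tris-HCl pH 7.5, 2 mM EDTA, 150 mM NaCl; Fl 340/450, 0 & 15 min.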

[2] = molecular target: Phospholipid hydroperoxide glutathione peroxidase GPX4 (Homo sapiens) (UniProt P36969); experiment: Primary qHTS Assay for Inhibitors of Recombinant Selenoprotein Glutathione Peroxidase 4 (GPX4) (AID 1845192); further: nearly all actives have a fitted effect of over 65% in size
Summary of the method: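 NADPH consumption, followed by fluorescence at 340/450 nm between 0 and 15 min, reports GPX4 activity via coupled glutathione reductase (100 nM). Enzyme 200 nM was pre-exposed to compound 30 min; 0.5 mM cumene hydroperoxide and 1 mM GSH served as substrates.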

[3] = molecular target: Luciferin 4-monooxygenase (Photinus pyralis) (UniProt P08659); experiment: Primary firefly luciferase (FLuc) qHTS assay for identification of artifact compounds. (AID 1845220); settings: outcome: dose series up to 54.1 µM unless noted; further: nearly all actives have a fitted effect of over 60% in size
Summary of the method: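 Compounds sat 15 min at room temperature with 10 uM luciferin and 10 uM ATP (pH 7.6 Tris acetate). Firefly luciferase (10 nM final) was then added, and luminescence was read 5 min later. Data normalized to no-enzyme and DMSO controls were Hill-fitted.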

[4] = Primary fluorescence-based thiol-reactive (MSTI) qHTS assay for identification of artifact compounds. (AID 1845221);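 further: series mostly up to about 54 µM; thiol-reactive compounds lower the probe fluorescence signal; nearly all actives have a fitted effect of over 65% in size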
Summary of the method: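 A multi-concentration qHTS design tested compounds against 4 uM MSTI, pH 7.4 phosphate-buffered saline. Plates were protected from light for 1 h at room temperature before imaging fluorescence.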

[5] = test system: Nanoluciferase (engineered Oplophorus gracilirostris luciferase); experiment: Primary Nanoluciferase (NLuc) qHTS assay for identification of artifact compounds. (AID 1845222); further: series mostly up to about 54 µM
Summary of the method: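 Luminescence from secreted NLuc (filtered, 1:55-diluted S16 cell medium) read 5 min after Nano-Glo substrate; compounds preincubated 15 min, RT. Hill fits of inhibition normalized to DMSO and no-enzyme.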

[6] = Primary redox qHTS assay for identification of artifact compounds. (AID 1845223)
Summary of the method: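 Amplex Red (25 uM) and HRP (250 mU/mL) in HBSS, with compounds for 15 min, then 250 uM DTT for 30 min, room temperature, dark. Fluorescence 525/598 nm read; normalized to DMSO and 10 uM DA3003; Hill fit.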

[7] = Quantitative High-Throughput drug screen in 47 multiple myeloma cell lines against the NCATS MIPE library collection: FR4_PLB cell viability assay (AID 1918924; further: nearly all actives have a fitted effect of over 35% in size; further: potency means the concentration at half of the fitted maximal effect)
Summary of the method: (§1)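 Primary qHTS used for cherry-picking: cells at 500/well, library compounds for 48 h (37C, 5% CO2), luminescent ATP assay.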

[8] = Quantitative High-Throughput drug screen in 47 multiple myeloma cell lines against the NCATS MIPE library collection: Delta47_JCRB cell viability assay (AID 1918925; further: nearly all actives have a fitted effect of over 45% in size; further: potency means the concentration at half of the fitted maximal effect)
Summary of the method: (§2)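 Luminescent ATP measurement with CellTiter-Glo gives viability, scaled between DMSO-only wells (100%) and media-only wells (0%). Cells, 500 per well, faced library compounds for 48 hours at 37C.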

[9] = Quantitative High-Throughput drug screen in 47 multiple myeloma cell lines against the NCATS MIPE library collection: EJM_DSMZ cell viability assay (AID 1918926; further: nearly all actives have a fitted effect of over 30% in size; further: potency means the concentration at half of the fitted maximal effect)
Summary of the method: as §2

[10] = Quantitative High-Throughput drug screen in 47 multiple myeloma cell lines against the NCATS MIPE library collection: AMO1_DSMZ cell viability assay (AID 1918927; further: nearly all actives have a fitted effect of over 30% in size; further: potency means the concentration at half of the fitted maximal effect)
Summary of the method: as §2

[11] = Quantitative High-Throughput drug screen in 47 multiple myeloma cell lines against the NCATS MIPE library collection: ARP1_JJKsccF8 cell viability assay (AID 1918928; further: nearly all actives have a fitted effect of over 40% in size; further: potency means the concentration at half of the fitted maximal effect)
Summary of the method: (§3)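 Myeloma cells, 500 per well, were exposed to MIPE 4.0 drugs by pin transfer for 48 h at 37 °C, 5% CO2. Viability was read as ATP luminescence with CellTiter-Glo, normalised to DMSO-only (100%) and medium-only (0%) wells.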

[12] = Quantitative High-Throughput drug screen in 47 multiple myeloma cell lines against the NCATS MIPE library collection: ARD_JJKsccE7 cell viability assay (AID 1918929; further: potency means the concentration at half of the fitted maximal effect)
Summary of the method: as §2

[13] = Quantitative High-Throughput drug screen in 47 multiple myeloma cell lines against the NCATS MIPE library collection: Karpas620_DSMZ cell viability assay (AID 1918959); further: nearly all actives have a fitted effect of over 30% in size; further: potency means the concentration at half of the fitted maximal effect
Summary of the method: as §1

[14] = Quantitative High-Throughput drug screen in 47 multiple myeloma cell lines against the NCATS MIPE library collection: KMM1_JCRB cell viability assay (AID 1918960); further: nearly all actives have a fitted effect of over 30% in size; further: potency means the concentration at half of the fitted maximal effect
Summary of the method: as §3

[15] = Quantitative High-Throughput drug screen in 47 multiple myeloma cell lines against the NCATS MIPE library collection: KHM11_PLB cell viability assay (AID 1918962); further: nearly all actives have a fitted effect of over 35% in size; further: potency means the concentration at half of the fitted maximal effect
Summary of the method: as §1

[16] = Quantitative High-Throughput drug screen in 47 multiple myeloma cell lines against the NCATS MIPE library collection: JIM3_ECACC cell viability assay (AID 1918963; further: nearly all actives have a fitted effect of over 35% in size; further: potency means the concentration at half of the fitted maximal effect)
Summary of the method: as §1

[17] = Quantitative High-Throughput drug screen in 47 multiple myeloma cell lines against the NCATS MIPE library collection: JIM1_ECACC cell viability assay (AID 1918964; further: potency means the concentration at half of the fitted maximal effect)
Summary of the method: as §2

[18] = Quantitative High-Throughput drug screen in 47 multiple myeloma cell lines against the NCATS MIPE library collection: INA6_PLB cell viability assay (AID 1918965; further: nearly all actives have a fitted effect of over 55% in size; further: potency means the concentration at half of the fitted maximal effect)
Summary of the method: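 We plated 500 myeloma cells per well, pinned in MIPE 4.0 compounds, and incubated for 48 hours at 37C. ATP was then quantified with CellTiter-Glo, with DMSO and media-only wells defining 100% and 0%.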

[19] = Quantitative High-Throughput drug screen in 47 multiple myeloma cell lines against the NCATS MIPE library collection: JJN3_DSMZ cell viability assay (AID 1918966; further: nearly all actives have a fitted effect of over 50% in size; further: potency means the concentration at half of the fitted maximal effect)
Summary of the method: as §2

[20] = molecular target: Metallo-beta-lactamase type 2 (Klebsiella pneumoniae) (UniProt C7C422); experiment: qHTS to identify inhibitors of the New Delhi Metallo-beta-lactamase (NDM): assay validation screen against the NCATS LOPAC Collection (AID 1794843);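 further: nitrocefin turnover by NDM-1 measured as 485 nm absorbance at plateau; series mostly up to about 38 µM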
Summary of the method: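 NDM-1 at 2 nM final in 50 mM HEPES pH 7.0 with 1 uM ZnSO4 and 0.01% Tween20 was preincubated with library compounds in DMSO. Nitrocefin (50 uM stock) was then added, and absorbance at 485 nm was read at the kinetic plateau.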

Measured: Potency

Chain of Glutathione peroxidase 1 (Homo sapiens) (P07203 whole entry, looked up): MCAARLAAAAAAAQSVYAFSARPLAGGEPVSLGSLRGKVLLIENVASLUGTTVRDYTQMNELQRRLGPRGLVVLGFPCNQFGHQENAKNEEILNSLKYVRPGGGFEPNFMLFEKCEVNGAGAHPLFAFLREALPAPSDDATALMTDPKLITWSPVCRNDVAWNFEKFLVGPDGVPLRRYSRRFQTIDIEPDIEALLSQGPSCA
Chain of Phospholipid hydroperoxide glutathione peroxidase GPX4 (Homo sapiens) (P36969 whole entry, looked up): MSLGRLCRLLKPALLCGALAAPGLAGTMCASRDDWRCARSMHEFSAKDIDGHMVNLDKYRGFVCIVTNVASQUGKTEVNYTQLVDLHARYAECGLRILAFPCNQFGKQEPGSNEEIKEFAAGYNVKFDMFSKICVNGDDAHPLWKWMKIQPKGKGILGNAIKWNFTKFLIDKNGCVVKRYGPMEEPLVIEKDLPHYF
Chain of Metallo-beta-lactamase type 2 (Klebsiella pneumoniae) (C7C422 whole entry, looked up): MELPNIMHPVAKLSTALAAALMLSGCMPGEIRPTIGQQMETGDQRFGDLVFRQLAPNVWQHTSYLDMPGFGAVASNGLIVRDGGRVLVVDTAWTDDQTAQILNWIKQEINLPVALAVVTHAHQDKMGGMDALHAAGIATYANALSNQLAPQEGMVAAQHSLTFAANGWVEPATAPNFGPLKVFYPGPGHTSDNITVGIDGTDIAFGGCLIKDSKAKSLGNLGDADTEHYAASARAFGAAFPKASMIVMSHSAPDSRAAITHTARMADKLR

O=c1[nH]c2ccc(Cl)cc2c(N[C@@H]2CN3CCC2CC3)c1-c1nc2ccccc2[nH]1
inactive: [1] | [2] | [3] | [4] | [5] | [6]
active: [7] 0.0743 µM | [8] 0.0935 µM | [9] 0.418 µM | [10] 0.0743 µM | [11] 2.64 µM | [12] 0.935 µM | [13] 5.9 µM | [14] 0.0469 µM | [15] 0.235 µM | [16] 0.0743 µM | [17] 0.0418 µM | [18] 0.0332 µM | [19] 1.05 µM

C=CCC1=C(C)C(OC(=O)C2C(C=C(C)C)C2(C)C)CC1=O (stereo unspecified)
inactive: [1] | [2]

O=[N+]([O-])c1ccc([As](=O)(O)O)cc1
inactive: [1]

COC(=O)[C@@H](N)CCCN=C(N)N[N+](=O)[O-]
not listed: [2] | [3] | [4] | [5] | [6] | [15] | [18] | [19]
inactive: all other assays above

C[C@]12CCC3C(CC[C@H]4C[C@H](O)CC[C@]34C)C1CC[C@@H]2C(=O)CO (stereo partly specified)
inactive: [20] | [1] | [2]

CC[C@@H](C(N)=O)N1CCCC1=O
not listed: [2] | [3] | [4] | [5] | [6] | [17]
inactive: all other assays above

CCC(=O)O[C@@H]1C=C2CCC3C(CCC4(C)C3CC[C@@H]4OC(=O)CC)C2CC1 (stereo partly specified)
inactive: [1]

CC1=NN=C(c2ccc(N)cc2)c2cc3c(cc2C1)OCO3
active: [13] 20.9 µM
inactive: [20] | [1] | [2] | [7] | [8] | [9] | [11] | [16] | [18] | [19]

COC(=O)c1cncn1C(C)c1ccccc1 (stereo unspecified)
inactive: [1]

O=C(O)Cc1cnc[nH]1
inactive: [1]

O=C(O)[C@@H]1CCN1
inactive: [1] | [2]

O=C(N[C@H]1CN2CCC1CC2)c1ccc(Cl)cc1
not listed: [2] | [8] | [10] | [11] | [14] | [17] | [18] | [19]
inactive: all other assays above

CNCCc1c[nH]c2ccc(O)cc12
inactive: [1] | [2]

C[C@]12N[C@H](Cc3ccccc31)c1ccccc12
inactive: [1]

S=C(SSC(=S)N1CCCCC1)N1CCCCC1
active: [1] 12.8 µM

NC1CC1c1ccccc1 (stereo unspecified)
not listed: [3] | [4] | [5] | [6] | [14] | [17] | [19]
inactive: all other assays above

CCCN(CCC)[C@@H]1CCc2ccc(O)cc2C1
inactive: [20] | [1] | [2]

O=[N+]([O-])/N=C1\NCCN1Cc1ccc(Cl)nc1
inactive: [1]

COc1ccc2c(c[n+](C)c3c4cc5c(cc4ccc23)OCO5)c1OC
active: [7] 4.18 µM | [8] 9.35 µM | [9] 2.96 µM | [10] 6.62 µM | [11] 2.96 µM | [12] 7.43 µM | [13] 5.9 µM | [15] 6.62 µM | [16] 7.43 µM | [17] 4.18 µM | [18] 8.33 µM | [19] 2.64 µM
inactive: [20] | [1] | [2]

CCCCCCCCCCCCCCCC[N+](C)(C)C
inactive: [1]

CC(=O)NCCc1c[nH]c2ccccc12
inactive: [20] | [1] | [2] | [3] inactive [at 86.2 µM] | [5] | [6]

C/C=C(/C)C(=O)O[C@H]1C(C)=C2[C@H]([C@@H]1OC(=O)CCCCCCC)[C@@](C)(OC(C)=O)C[C@H](OC(=O)CCC)[C@@]1(O)[C@H]2OC(=O)[C@@]1(C)O
inactive: [1] | [2] | [3] | [4] | [5] | [6]

Cc1cc(O)ccc1Cl
inactive: [1] | [2]

NC(CP(=O)(O)O)C(=O)O (stereo unspecified)
inactive: [1]

c1ccc(CCCN2CCN(CCOC(c3ccccc3)c3ccccc3)CC2)cc1
inactive: [20] | [1] | [2] | [12] | [13] | [14]
active: [7] 23.5 µM | [8] 16.6 µM | [15] 16.6 µM | [16] 20.9 µM | [18] 20.9 µM | [19] 20.9 µM

O=C(O)COc1ccccc1
inactive: [1] | [2]

O=C(Oc1ccc([N+](=O)[O-])cc1)N1CCC(C(O)(c2ccc3c(c2)OCO3)c2ccc3c(c2)OCO3)CC1
active: [16] 8.33 µM | [18] 10.5 µM
inactive: [1] | [2] | [3] | [4] | [5] | [6] | [7] | [9] | [11]
